# PMC4336329 (PLoS ONE, 2015)
# In all, about 310,000 compounds went through this assay and about 14,000 (4.5%) showed an effect of 50% or more. Effects have a minus sign here. This is one part of a sample in which strong results are shown more often than they occur.
# Molecular target: human ether-à-go-go-related gene (hERG) potassium channel (human, UniProt Q12809)
# Assay: primary screen, population patch clamp on CHO cells stably expressing hERG; higher = less effect of the substance
# 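Note: peak tail current of the secondary pulse compared with the same well before compound.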
# Sequence of human ether-à-go-go-related gene (hERG) potassium channel (Q12809 whole entry, looked up): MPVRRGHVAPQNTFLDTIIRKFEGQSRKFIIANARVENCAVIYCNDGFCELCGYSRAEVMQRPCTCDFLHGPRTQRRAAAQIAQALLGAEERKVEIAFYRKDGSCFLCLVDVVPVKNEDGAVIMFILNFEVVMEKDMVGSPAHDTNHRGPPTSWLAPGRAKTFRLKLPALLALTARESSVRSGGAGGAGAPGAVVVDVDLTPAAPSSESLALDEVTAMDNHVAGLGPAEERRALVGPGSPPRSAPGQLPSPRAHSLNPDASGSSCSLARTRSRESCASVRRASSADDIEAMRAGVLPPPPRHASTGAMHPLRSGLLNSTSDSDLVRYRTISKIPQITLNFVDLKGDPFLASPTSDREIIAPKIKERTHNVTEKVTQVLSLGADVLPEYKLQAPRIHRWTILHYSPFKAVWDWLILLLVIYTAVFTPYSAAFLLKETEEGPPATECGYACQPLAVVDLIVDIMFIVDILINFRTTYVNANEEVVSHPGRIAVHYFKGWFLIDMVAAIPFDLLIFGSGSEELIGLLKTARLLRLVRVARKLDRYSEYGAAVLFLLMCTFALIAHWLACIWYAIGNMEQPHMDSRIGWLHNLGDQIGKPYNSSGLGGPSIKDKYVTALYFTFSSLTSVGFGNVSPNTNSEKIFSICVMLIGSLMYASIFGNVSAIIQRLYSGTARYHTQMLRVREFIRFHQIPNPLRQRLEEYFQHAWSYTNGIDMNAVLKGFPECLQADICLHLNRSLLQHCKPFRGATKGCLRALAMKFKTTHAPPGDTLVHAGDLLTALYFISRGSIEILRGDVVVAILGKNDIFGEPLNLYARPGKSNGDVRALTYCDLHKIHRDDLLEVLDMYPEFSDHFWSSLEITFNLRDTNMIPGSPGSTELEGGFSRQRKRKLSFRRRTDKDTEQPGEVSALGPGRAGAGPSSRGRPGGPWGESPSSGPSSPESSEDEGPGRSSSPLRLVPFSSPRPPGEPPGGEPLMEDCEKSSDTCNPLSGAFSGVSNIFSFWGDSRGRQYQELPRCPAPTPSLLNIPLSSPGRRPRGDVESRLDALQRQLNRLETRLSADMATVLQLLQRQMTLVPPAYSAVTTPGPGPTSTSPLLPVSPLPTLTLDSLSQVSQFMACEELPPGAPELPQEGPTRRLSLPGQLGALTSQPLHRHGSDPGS
row,Structure (SMILES),"hERG current change (%, negative = inhibition) at 10uM [%]"
1,Cc1ccccc1N1CCN(C2CCCN(C(=O)c3cc[n+]([O-])cc3)C2)CC1 (stereo not shown),9.87
2,O=C1C2CCCCN2C(=O)N1CCCCN1CCN(c2ccc([N+](=O)[O-])cc2)CC1 (stereo not shown),-75.8
3,O=C(CN(Cc1ccc2c(c1)OCO2)C(=O)CNC(=O)c1ccco1)NC1CCCCC1,-7.83
4,CCOC(=O)N1CCC(NC(=O)Cn2c3c(c(-c4ccccc4Cl)cc2=O)CCC3)CC1,-8.61
5,Cc1ccc(Cn2c(CCC(=O)O)nc3ncccc3c2=O)cc1,13.4
6,CCn1c(=O)cc(SCC(=O)N2CCCCC2)c2ccccc21,-7.44
7,CC1CCC(C(C)C)C(OC(=O)CSc2n[nH]c(=O)[nH]c2=O)C1 (stereo not shown),-19.9
8,CCN1CCN(CCNC(=O)c2ccc(CS(=O)(=O)c3c(Cl)cccc3Cl)o2)CC1,-8.19
9,Cc1cc(C)n(CCCN2CCC(C(=O)Nc3cccc(-c4cccc(F)c4)c3)CC2)n1,-80.4
10,Cc1nc2c(-c3ccc(F)cc3)cnn2c(N)c1-c1ccc(F)cc1,23.3
11,CCN1CCN(CCCNC(=O)C2c3ccccc3C(=O)N(c3ccc(OC)cc3)C2c2ccc(OC)cc2)CC1 (stereo not shown),1.22
12,Cc1cc(C(=O)N2CCC(CO)(Cc3cccc(C(F)(F)F)c3)CC2)n[nH]1,-49.4
13,O=C1c2ccccc2NC2(CCCC2)N1N=C1CCCC1,-12.2
14,CC(/C=N/n1c(-c2cc(C)[nH]n2)n[nH]c1=S)=C\c1ccccc1,14.7
15,CCC12CN(C(=O)c3ccc(OC)cc3)CC(CC)(CN(C(=O)c3ccc(OC)cc3)C1)C2=O,3.45
16,CC(C)N(Cc1nnc(-c2ccc(Cl)cc2)o1)C(=O)C1=COCCO1,-19.9
17,Cc1ccc(-n2cc(-c3ccccc3)c3c(N4CCN(C)CC4)ncnc32)cc1,-9.95
18,COc1ccc(/C=C/C=C2\NC(=S)NC2=O)cc1,22.1
19,CCn1cc(CN2CCC(n3nccc3NC(=O)C3CCCC3)CC2)cn1,-6.15
20,CCCc1ccc(OCCNC(=O)CC)cc1,-10.9
21,CCCc1oc(C(=O)O)cc1CN.Cl,5.96
22,Cc1nccn1CC(=O)N/N=C/c1cc(Br)cs1,6.58

row,Structure (SMILES),"hERG current change (%, negative = inhibition) at 10uM [%]"
1,NC(=O)CC(NC(=O)c1ccccc1)c1ccc(N2CCC(Cc3ccccc3)CC2)c([N+](=O)[O-])c1 (stereo not shown),4.44
2,Cn1c2ccccc2c2nnc(NN)nc21,12.2
3,O=C(NC1CCCCCC1)C1CCN(S(=O)(=O)c2ccc(F)cc2)CC1,0.579
4,CC(C)c1csc(CN2CCN(Cc3ccccc3)C(CCO)C2)n1 (stereo not shown),-26.3
5,Cc1cc(=O)n(C)c(=O)n1CCCNc1ccccc1.O=C(O)C(=O)O,-4.01
6,CC(=O)Nc1ccc(-c2csc(Nc3ccc(S(N)(=O)=O)cc3)n2)cc1,-1.99
7,CCCc1nn(C)c(C(=O)Nc2ccc3ccccc3c2)c1Cl,8.62
8,O=c1oc2ccccc2c(Nc2ccccc2)c1CN1CCCCC1,-57.1
9,O=C(O)C(=O)O.O=C(c1ccccc1)c1ccc(OCC(O)CNCc2ccc(Cl)cc2)cc1 (stereo not shown),-66.6
10,Cc1ccc(NC(=O)C(c2ccccc2)N2CCN(CC(=O)N3CCOCC3)CC2)cc1 (stereo not shown),-43
11,O=C(NCc1ccco1)C1CC(c2ccc(Cl)cc2)=NO1 (stereo not shown),1.47
12,C=CCNC(=O)CN1C(=O)NC(C)(c2ccc(OC)cc2)C1=O (stereo not shown),-14.2
13,COc1ccc(NC(=O)c2cc([N+](=O)[O-])ccc2N2CCCC2)cc1,-1.73
14,CCOCCCN(C)C1CCN(C(=O)c2oc3ccccc3c2NC(=O)COc2cccc(C)c2)CC1,-82.2
15,CCC(C)(C(=O)NC1CCCCC1)N(Cc1ccco1)C(=O)c1cnccn1 (stereo not shown),-11.3
16,O=C(O)c1ccc(Nc2cccc(F)c2)c([N+](=O)[O-])c1,17.7
17,COc1ccc(-n2c(Cc3cccn3C)nnc2SCC(=O)Nc2ccc(F)cc2F)cc1,-57.4
18,O=c1cc(-c2ccccc2)c2ccc(O)c(CN3CCCCC3)c2o1,-8.89
19,CCn1nc(C)c(CN2CCC(C(=O)Nc3cccc(-c4cccc(Cl)c4)c3)CC2)c1C,-65
20,COc1ccc(C(=O)Nc2ccccc2NC(=O)c2ccco2)c(OC)c1,-21.9
21,O=C(CCCc1ccccc1)N1CCc2ccccc21,10.1
22,CCC1CCCCN1CCCNC(=O)CNC(=O)c1nn(-c2ccc(OC)cc2)c(=O)c2ccccc12 (stereo not shown),-31.9

row,Structure (SMILES),"hERG current change (%, negative = inhibition) at 10uM [%]"
1,C/C(=N\NC(=O)CNC(=O)c1ccc(Br)cc1)c1ccco1,5.38
2,CC1CCN(c2ccc(C(=O)N3CCOCC3)cc2[N+](=O)[O-])CC1,-0.762
3,CCCCC1=CC2=CC(=O)C(C)(OC(=O)CC)C(=O)C2=CN1CCc1ccccn1 (stereo not shown),-4.43
4,COc1cccc(NC(=O)COc2cccc(-n3cnnn3)c2)c1,-50.8
5,O=C(CC1Nc2ccccc2NC1=O)c1ccccc1 (stereo not shown),-2.01
6,COc1ccc(CSCCc2n[nH]c(=S)n2-c2ccccc2)cc1C,0.99
7,O=C(c1ccc(N2CCCCC2)c([N+](=O)[O-])c1)N1CCOCC1,-22.6
8,CC(=O)OCCN(Cc1ccccc1)Cc1ccc2c(c1)OCO2,-10.8
9,Oc1ccc(/C=N/N(Cc2ccccc2)c2ccccc2)cc1,35.8
10,Cc1ccc(-n2nc(C(=O)N3CCOCC3)cc2-c2ccc(Cl)cc2)cc1,-83.3
11,CNCc1ccccc1Sc1ccc(OC)cc1.Cl,-30.4
12,Cc1ccc(C(=O)COc2cc(O)c3c(=O)cc(-c4ccccc4)oc3c2)cc1,24.6
13,CC1CCCCN1CCCNC(=O)C1CCN(c2nnc(-n3cccc3)s2)CC1 (stereo not shown),-27.1
14,O=c1c2[nH]c3cccc(Cl)c3c2ncn1Cc1ccncc1,-13.6
15,CCCCN(Cc1ccccc1)C1CCN(Cc2ccccc2)CC1,-53.5
16,CCOc1ccc(CN2CCN(C/C=C/c3ccc(OC)cc3)CC2CCO)cc1 (stereo not shown),-88.7
17,COc1ccc(NC(=O)COc2cccc(-n3cnnn3)c2)cc1Cl,24
18,Cc1ccc(C(c2nnnn2CS(=O)(=O)c2ccc(C)cc2)N2CCC(C(N)=O)CC2)cc1 (stereo not shown),-55.1
19,O=C(Nc1ccccc1N1CCOCC1)c1ccncc1,-1.93
20,COc1ccc(S(=O)(=O)Nc2cc(C(C)C)c(O)cc2C)cc1,-2.38
21,O=C(C1CCC1)N1CCN(c2ccc(C(F)(F)F)cc2[N+](=O)[O-])CC1,-64
22,C#CC1(NC(=O)NC(C)(C)C)CCCCC1,15.7

row,Structure (SMILES),"hERG current change (%, negative = inhibition) at 10uM [%]"
1,Cc1cccc(C(=O)N2CCc3cc(-c4nc(NC(=O)CN5CCCC5)sc4C)ccc32)c1,-0.886
2,O=c1[nH]cnc2c1nc(SCc1ccccc1)n2C1OC(CO)C(O)C1O (stereo not shown),-2.32
3,O=C(Cc1ccccc1)N1CCC(c2nc3ccccc3[nH]2)CC1,-18.9
4,Cc1cc(C)nc(-n2nc(C)cc2NC(=O)c2ccc(F)cc2F)n1,-0.0513
5,COc1ccc(C(=O)NCc2ccon2)cc1OC1CCN(C(C)C)CC1,-45.6
6,N#CC(C#N)=C1C=CC=CN1/C(=C\c1ccco1)C(=O)c1ccc(-c2ccccc2)cc1,3.14
7,CCN(CC)CCN(C(=O)c1ccc(S(=O)(=O)N2CCCC2)cc1)c1nc2cc(C)cc(C)c2s1.Cl,-44.1
8,Cc1nc2cc(NC(=O)c3ccc(Br)s3)ccc2s1,20
9,Cn1c(OCc2cccnc2)nc2c1c(=O)n(Cc1ccccc1)c(=O)n2C,-56.1
10,Cc1cc(C)cc(Oc2c(C(F)(F)F)oc3cc(OCC(=O)O)ccc3c2=O)c1,4.25
11,COc1ccc(N2CCN(C(=O)c3ccc(CNS(=O)(=O)c4ccc(C)cc4)cc3)CC2)cc1,13.9
12,C/C(Cl)=C/Cn1c(SC(C)C)nc2c1c(=O)[nH]c(=O)n2C,-6.63
13,Cc1nc2ccccc2c2oc(C(=O)N3CCN(c4ccc([N+](=O)[O-])cc4)CC3)cc12,-9.45
14,CCOc1ccccc1N1CCN(C(=O)NCc2ccc(F)cc2)CC1,-9.29
15,CCn1cc(C(=O)N2CCCCC2)c(=O)c2cc(S(=O)(=O)N3CCC(C)CC3)ccc21,-18.4
16,COc1ccc(C(=O)N2CCN(CCNC(=O)C(=O)Nc3ccc(F)cc3)CC2)cc1OC,-61.5
17,CC(C)CNC(=S)N(CCN(C)C)Cc1cc2cc3c(cc2[nH]c1=O)OCO3,0.354
18,O=C(O)CC12C[C@H]3C[C@@H](C1)CC(n1ncc(N4CCN(c5ccccc5)CC4)c(Cl)c1=O)(C3)C2,6.36
19,Cc1ccc(C)c(N2CCN(C(=O)C3CCN(S(=O)(=O)c4cccc5nsnc45)CC3)CC2)c1,-8.49
